The record followed here is PubChem BioAssay AID743279 (National Center for Advancing Translational Sciences (NCATS), 2014).

About 17,000 (4.7%) of roughly 360,000 compounds were called active. Another 5% or so got no clear call; they are omitted. Many of the other results were omitted from the sample, so actives are more common in it than they were. A number with no mark means an inactive call. Rule as the data show it: active = activity change below about -50%; inconclusive = mostly about -30% to -49%; inactive = weaker than that.
% is scaled to controls: 0 for no effect and ±100 for the full control effect.

A short description of the assay: qHTS for Inhibitors of Inflammasome Signaling: IL-1-beta AlphaLISA Primary Screen. Conditions: THP-1 LPS/ATP IL-1B secretion, 16 h, at 57.5 µM, active compounds read low. From the text: Inflammasomes are a set of intracellular multi-protein complexes that enable autocatalytic activation of inflammatory caspases and drive the innate immune response to counter harmful agents. […] A qHTS assay, based on AlphaLISA technology, was developed to screen the Molecular Libraries Small Molecule Repository (MLSMR) to look for novel inflammasome inhibitors. The assay detects IL-1B using AlphaLISA anti-IL-1B acceptor and donor beads. A decreased emission signal, indicating reduced IL-1B secretion, is the desired outcome for this assay. NIH Chemical Genomics Center [NCGC] NIH Molecular Libraries Probe Centers Network [MLPCN] MLPCN Grant: MH095513 Assay Provider: Shyam Biswal Ph.D., Johns Hopkins University Immunity. 2012 Jul 27;37(1):85-95. PMID: 22819042 [2] Curr Pharm Des. 2012;18(16):2320-8. PMID: 22390695
Three microliters containing 3000 THP-1 cells were dispensed into the wells of solid, white, tissue culture treated Greiner 1,536-well plates. Library compounds and positive control, Glyburide, were pin-transferred (23 nL) by a Kalypsys pin-tool equipped with a 1,536-pin array, resulting in final compound concentration ranges of 2.5 nM to 57.5 uM. After 1 hr of cell culture incubation (37 °C, 5% CO2), 1 microL of 1 microg/mL lipopolysaccharide (250 ng/mL, final) and 5 mM ATP (1.25 mM, final) were added to stimulate the cells. After 16 hr of cell culture incubation with the compounds, 1.5 uL of anti-IL-1B acceptor beads (6 ug/mL, final) and biotinylated antibody (0.6 nM, final) were added to the plate, followed by a 1 hr incubation at ambient temperature. To detect the secreted IL-1B, 1.5 uL of AlphaLISA SA-Donor beads (24 ug/mL, final) were added, followed by 30 min of incubation in the dark at ambient temperature. The AlphaLISA signal was read by a PerkinElmer EnVision plate reader with an ultrasensitive luminescence detector and 1536 Plate HTS AlphaScreen aperture (excitation of 680nm and emission of 615nm).
Background: In qHTS, concentration-response curves come from the screen itself.
Consider `CCOC(=O)C1SC2(C(F)(F)C(F)F)CC1(O)c1c(c(OC)c3occc3c1OC)O2` (stereo unspecified), for which the activity change is 0%. The result for `CCNc1nc2[nH]c(=O)c3c(c2s1)OC(N)=C(C#N)C3c1cccs1` (stereo unspecified) reads -64% (active); that for `O=C(C1CC(=O)N(C2CCCC2)C1)N1CCC2(CC1)OCCO2` (stereo unspecified), 13.5%; that for `Cc1ccnc(-n2c(C)cc(/C=C3\C(=O)NC(=S)N(C)C3=O)c2C)c1`, -79.4% (active). Turning to `ClC(Cl)(Cl)c1ccccc1`, the activity change was -9.44%. On to `O=C(CCC(=O)N1C[C@H]2C[C@@H](C1)c1cccc(=O)n1C2)NCc1ccccc1C(F)(F)F`, for which the activity change is -1.41%. Take `Cc1cc(C=C2C(=O)NC(=O)NC2=O)c(C)n1-c1ccncc1`: the activity change was -12.3%. As for `C[C@]12CCC3C(CC[C@H]4[C@H](O)[C@H](O)CC[C@]34C)C1CC[C@@H]2O` (stereo partly specified), the activity change is 38.5%.

`Clc1ccc2nc3c(c(-c4ccccc4)c2c1)CNCC3`: the activity change is -57% (active). The result for `C[C@@]1([C@@H](NP(=O)(c2ccccc2)c2ccccc2)c2ccccc2)C[C@H]1CCO` reads -4.2%; that for `COc1ccc(CCn2c(O)c(C=NCCCn3ccnc3)c(=O)[nH]c2=O)cc1OC`, 43.4%; that for `O=C(CN1CCCCC1)Nc1ccc(Br)cc1C(=O)c1ccccc1Cl`, -8.15%.

In the case of `COc1cccc(C(c2nnnn2-c2ccc3c(c2)OCCO3)N2CCC3(CC2)C(=O)NCN3c2ccccc2)c1OC` (stereo unspecified), the activity change is -6.07%. With `COC(=O)C[C@H]1CC[C@H]2NC[C@@H](O)COC[C@@H]2O1`, the activity change is 0%.

For the compound `CCC(=O)c1ccc(OCC(=O)N2CCN(CC(=O)Nc3ccc(C)cc3)CC2)cc1`, the activity change is 14.3%. On to `Cc1cc(C)c2c(c1)NP(=S)(c1ccccc1)N2` (stereo unspecified), for which the activity change is -11.4%. In the case of `COC(=O)CN(CCCl)P1(=O)OCCCN1CCCl` (stereo unspecified), the activity change is 41.8%. On to `CC1CCC(N(C)C2CCN(C)CC2)CC1` (stereo unspecified), for which the activity change is 0%. As for `c1ccc(C(CN2CCCCC2)c2ccccc2)cc1`, the activity change is -8.96%.

For the compound `COC(=O)COc1cc(C)cc2oc(=O)c3c(c12)CCCC3`, the activity change is 22.7%.

On to `CC(C)c1ccc(OCC(=O)N2CCN(C)CC2)c(Br)c1`, for which the activity change was 9.25%. Under `Clc1cccc(Cl)c1Cl` stands -12.8%; under `COc1cccc(N2C(=O)NC(=O)/C(=C\c3ccc([N+](=O)[O-])s3)C2=O)c1`, -0.584%; under `C[C@]12CCC3C(CC[C@H]4C[C@@H](O)CC[C@]34C)C1C[C@@H](O)[C@H]2O` (stereo partly specified), 24.7%. For the compound `CCOC(=O)CC(SP1(=S)OCC2(CCCCO2)C(C2CCCCO2)O1)C(=O)OCC` (stereo unspecified), the activity change is 17.2%. As for `CCC(C)(O)C(=O)OC1C(=O)OC2CC3C(C)=CC(=O)C(O)C3(C)C3C4(O)OCC23C1C(C)C4O` (stereo unspecified), the activity change was -100% (active). As to `CCC1(CC(C)c2ccccc2)C(=O)NC(=O)NC1=O` (stereo unspecified), the activity change is -0.699%. As for `CC1CC=CCC12C(=O)NC(=S)NC2=O` (stereo unspecified), the activity change was 5.3%. The result for `COc1ccccc1N=Nc1c(O)[nH]c(=S)[nH]c1=O` reads 56.6%; that for `CNC(=O)N(C)c1nnc(C(C)(C)C)s1`, 17.7%. For `O=C(CCNS(=O)(=O)c1ccccc1)Nc1ccc(Cl)cc1C(=O)c1ccccc1`, the activity change was -63% (active). As to `COC(=O)C1=C(c2ccc(F)cc2OCc2ccccc2)C[C@@H]2CC[C@H]1N2C(=O)NCc1ccc(Cl)cc1`, the activity change was -55.3% (active). With `Cc1nc2ccccc2c(=O)n1-c1ccc(Cl)cc1Cl`, the activity change is -2.71%. Consider `CN(C)CC1Oc2ccccc2OC1(O)c1ccccc1` (stereo unspecified), for which the activity change is -101% (active).

Regarding `CCOC(=O)CNC(=O)N1Cc2cc(N3CCCCC3)ccc2-n2nncc2C1`, the activity change was -5.99%. For the compound `CC(CC(C#N)(c1ccccc1)c1ccccc1)N1CCCCC1` (stereo unspecified), the activity change is -2.29%. Turning to `CC12CCC(O)CC1CCC1C2CCC2(C)C(C(=O)CC(O)C(F)(F)F)CCC12` (stereo unspecified), the activity change was 15.6%. Turning to `O=C1NCN(c2ccccc2)C12CCN(C(c1cccs1)c1nnnn1C1CCCCC1)CC2` (stereo unspecified), the activity change is -18.5%. As for `Cc1cc(-c2ccc(N)c(C)c2)ccc1N`, the activity change was -12.1%. In the case of `O=c1[nH]c(=S)n(C2CC2)c(O)c1/C=N/N1CCOCC1`, the activity change was 33.5%.

`C[C@]12CC[C@H](O)C[C@H]1CC[C@@H]1C2CC[C@]2(C)[C@@H](C3=CC(=O)OC3)[C@@H](O)C[C@]12O` (stereo partly specified): the activity change is -21.6%. With `Nc1ccc(Cc2ccc(N)c(Cl)c2)cc1Cl`, the activity change is -24.6%. Regarding `CCC/C(=N\O)c1c[nH]c2ccccc12`, the activity change was 23.8%. Take `CCOc1ccc(-c2cc(C)[n+](CCN(CC)CC)c(-c3ccc(OCC)cc3)c2)cc1`: the activity change is -82.5% (active). In the case of `CCOP(=S)(OCC)SCOC(=O)NCC(=O)OC`, the activity change was 0.573%. Regarding `O=P(OC1=CCCCC1)(c1ccccc1)c1ccccc1`, the activity change was -4.62%.
